The whole screen tested about 5,500 compounds, of which about 2,000 (36%) were called active. Not shown: some 18% with an inconclusive outcome. Rule as the data show it: active = normalized growth mostly below about 0.91 (no sharp cut-off); inconclusive = no clear call, values can overlap the other calls; inactive = mostly above about 0.92. Some of the results follow.
Assay: chemical genetic growth profiling, strain panel (AID 1159580);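 also: tested at 20 µM; growth read once vehicle control cultures reached saturation at 30 °C; 1 = growth at the plate median or of vehicle wells; lower values mean less growth of the strain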
Conditions: growth OD

Measured: normalized growth

CC(=O)Nc1c(I)cc(I)c(C(=O)O)c1I
inactive: S. cerevisiae deletion strains, locus YJR075W, strain HOC1, active compounds read low 1 | S. cerevisiae deletion strains, locus YKL009W, strain mrt4, active compounds read low 0.978 | S. cerevisiae deletion strains, locus YKL068W, active compounds read low 0.986 | S. cerevisiae deletion strains, locus YKL085W, strain MDH1 (second series), active compounds read low 1.01 | S. cerevisiae deletion strains, locus YKL085W, strain MDH1, active compounds read low 1.01 | S. cerevisiae deletion strains, locus YKL160W, strain elf1, active compounds read low 0.985 | S. cerevisiae deletion strains, locus YKL190W, strain CNB1, active compounds read low 1.02 | S. cerevisiae deletion strains, locus YKR001C, strain vps1, active compounds read low 0.986 | S. cerevisiae deletion strains, locus YKR026C, strain gcn3, active compounds read low 0.975 | S. cerevisiae deletion strains, locus YKR091W, strain srl3, active compounds read low 0.981 | S. cerevisiae deletion strains, locus YLL001W, strain dnm1, active compounds read low 0.953 | S. cerevisiae deletion strains, locus YLL026W, active compounds read low 0.985 | S. cerevisiae deletion strains, locus YLL041C, strain sdh2, active compounds read low 0.972 | S. cerevisiae deletion strains, locus YLR027C, strain aat2, active compounds read low 0.981 | S. cerevisiae deletion strains, locus YLR039C, strain RIC1, active compounds read low 1.01 | S. cerevisiae deletion strains, locus YLR058C, strain SHM2, active compounds read low 0.994 | S. cerevisiae deletion strains, locus YLR102C, strain apc9, active compounds read low 0.991 | S. cerevisiae deletion strains, locus YLR113W, strain HOG1, active compounds read low 1 | S. cerevisiae deletion strains, locus YLR221C, strain rsa3, active compounds read low 1.01 | S. cerevisiae deletion strains, locus YLR258W, strain gsy2, active compounds read low 0.976 | S. cerevisiae deletion strains, locus YLR262C, strain YPT6 (second series), active compounds read low 0.971 | S. cerevisiae deletion strains, locus YLR262C, strain YPT6, active compounds read low 0.954 | S. cerevisiae deletion strains, locus YLR268W, strain sec22, active compounds read low 0.996 | S. cerevisiae deletion strains, locus YLR320W, strain mms22, active compounds read low 0.99 | S. cerevisiae deletion strains, locus YLR330W, strain CHS5, active compounds read low 0.998 | S. cerevisiae deletion strains, locus YLR342W, strain FKS1 (second series), active compounds read low 1.04 | S. cerevisiae deletion strains, locus YLR342W, strain FKS1, active compounds read low 0.978 | S. cerevisiae deletion strains, locus YLR357W, strain rsc2, active compounds read low 1 | S. cerevisiae deletion strains, locus YLR370C, strain arc18, active compounds read low 0.989 | S. cerevisiae deletion strains, locus YLR371W, strain rom2, active compounds read low 0.993 | S. cerevisiae deletion strains, locus YLR384C, strain iki3, active compounds read low 0.98 | S. cerevisiae deletion strains, locus YLR418C, strain cdc73, active compounds read low 0.99 | S. cerevisiae deletion strains, locus YML016C, strain PPZ1, active compounds read low 0.993 | S. cerevisiae deletion strains, locus YML032C, strain rad52, active compounds read low 0.987 | S. cerevisiae deletion strains, locus YML120C, strain ndi1, active compounds read low 0.981 | S. cerevisiae deletion strains, locus YML124C, strain tub3, active compounds read low 0.988 | S. cerevisiae deletion strains, locus YMR058W, strain fet3, active compounds read low 0.989 | S. cerevisiae deletion strains, locus YMR078C, strain ctf18, active compounds read low 0.988 | S. cerevisiae deletion strains, locus YMR125W, strain sto1, active compounds read low 0.96 | S. cerevisiae deletion strains, locus YMR129W, active compounds read low 0.96 | S. cerevisiae deletion strains, locus YMR205C, strain PFK2, active compounds read low 0.977 | S. cerevisiae deletion strains, locus YMR223W, strain ubp8, active compounds read low 0.972 | S. cerevisiae deletion strains, locus YMR231W, strain pep5, active compounds read low 0.982 | S. cerevisiae deletion strains, locus YMR263W, strain SAP30, active compounds read low 1.01 | S. cerevisiae deletion strains, locus YMR307W, strain GAS1, active compounds read low 1.07 | S. cerevisiae deletion strains, locus YNL067W, strain RPL9B, active compounds read low 1 | S. cerevisiae deletion strains, locus YNL071W, strain lat1, active compounds read low 0.987 | S. cerevisiae deletion strains, locus YNL128W, strain TEP1, active compounds read low 1.01 | S. cerevisiae deletion strains, locus YNL153C, strain GIM3, active compounds read low 0.993 | S. cerevisiae deletion strains, locus YNL183C, strain NPR1, active compounds read low 0.968 | S. cerevisiae deletion strains, locus YNL209W, strain ssb2, active compounds read low 0.99 | S. cerevisiae deletion strains, locus YNL233W, strain BNI4, active compounds read low 0.998 | S. cerevisiae deletion strains, locus YNL248C, strain rpa49, active compounds read low 0.992 | S. cerevisiae deletion strains, locus YNL250W, strain rad50, active compounds read low 0.986 | S. cerevisiae deletion strains, locus YNL271C, strain bni1, active compounds read low 0.989 | S. cerevisiae deletion strains, locus YNL298W, strain CLA4, active compounds read low 0.986 | S. cerevisiae deletion strains, locus YNL307C, strain MCK1, active compounds read low 0.987 | S. cerevisiae deletion strains, locus YNL322C, strain KRE1 (second series), active compounds read low 0.971 | S. cerevisiae deletion strains, locus YNL322C, strain KRE1, active compounds read low 1 | S. cerevisiae deletion strains, locus YNR049C, strain mso1, active compounds read low 0.993 | S. cerevisiae deletion strains, locus YNR052C, strain pop2, active compounds read low 0.999 | S. cerevisiae deletion strains, locus YOL006C, strain TOP1, active compounds read low 1.02 | S. cerevisiae deletion strains, locus YOL012C, strain htz1 0.771 | S. cerevisiae deletion strains, locus YOL147C, strain pex11, active compounds read low 0.992 | S. cerevisiae deletion strains, locus YOR001W, strain rrp6, active compounds read low 0.976 | S. cerevisiae deletion strains, locus YOR061W, strain CKA2, active compounds read low 1 | S. cerevisiae deletion strains, locus YOR069W, strain VPS5, active compounds read low 0.988 | S. cerevisiae deletion strains, locus YOR070C, strain gyp1, active compounds read low 0.988 | S. cerevisiae deletion strains, locus YOR080W, strain dia2, active compounds read low 0.975 | S. cerevisiae deletion strains, locus YOR083W, strain WHI5, active compounds read low 0.984 | S. cerevisiae deletion strains, locus YOR106W, strain vam3, active compounds read low 0.964 | S. cerevisiae deletion strains, locus YOR136W, strain idh2, active compounds read low 0.987 | S. cerevisiae deletion strains, locus YOR144C, strain elg1, active compounds read low 0.995 | S. cerevisiae deletion strains, locus YOR184W, strain ser1, active compounds read low 0.969 | S. cerevisiae deletion strains, locus YOR231W, strain MKK1, active compounds read low 1.02 | S. cerevisiae deletion strains, locus YOR265W, strain rbl2, active compounds read low 0.98 | S. cerevisiae deletion strains, locus YOR270C, strain vph1, active compounds read low 0.951 | S. cerevisiae deletion strains, locus YOR290C, strain snf2, active compounds read low 1 | S. cerevisiae deletion strains, locus YOR316C, strain cot1, active compounds read low 0.991 | S. cerevisiae deletion strains, locus YPL051W, strain arl3, active compounds read low 0.981 | S. cerevisiae deletion strains, locus YPL055C, strain LGE1, active compounds read low 1.05 | S. cerevisiae deletion strains, locus YPL078C, strain atp4, active compounds read low 0.961 | S. cerevisiae deletion strains, locus YPL106C, strain sse1, active compounds read low 0.981 | S. cerevisiae deletion strains, locus YPL240C, strain hsp82, active compounds read low 0.972 | S. cerevisiae deletion strains, locus YPL241C, strain CIN2, active compounds read low 1.01 | S. cerevisiae deletion strains, locus YPL256C, strain CLN2, active compounds read low 1.02 | S. cerevisiae deletion strains, locus YPR119W, strain clb2, active compounds read low 0.986 | S. cerevisiae deletion strains, locus YPR141C, strain kar3, active compounds read low 0.981 | S. cerevisiae deletion strains, locus YPR163C, strain tif3, active compounds read low 0.997 | S. cerevisiae deletion strains, locus YPR167C, strain met16, active compounds read low 0.983 | S. cerevisiae deletion strains, strain wtn01, active compounds read low 0.986 | S. cerevisiae strains, strain wild type, active compounds read low 1.05

From PubChem BioAssay AID1159580 (chemical genetic matrix, 2015)
